Drawing on the supplement of paper PMC13380429, this text covers morphology score and SARS-CoV-2 infection rate for ten compounds.

The subject of test [1] is Vero E6 infected with SARS-CoV-2. Put plainly: morphology score (similarity to uninfected cells); higher = more like uninfected cells. The following applies: 24 h.
For test [2] the test system is unchanged. Put plainly: SARS-CoV-2 infection rate relative to infected DMSO; higher = more infection, active = 60 or less. The following applies: 24 h.

The structures appear in SMILES notation.

For the compound `C=C1/C(=C\C=C2/CCC[C@]3(C)[C@@H]([C@H](C)CCCC(O)(C(F)(F)F)C(F)(F)F)CC[C@@H]23)C[C@@H](O)C[C@@H]1O` [falecalcitriol] (10 µM), the morphology score in test [1] came out at 0.0244. Further, in test [2], the SARS-CoV-2 infection rate is 95.5% (inactive).
`O=C(NCCCCN1CCN(c2cccc(Cl)c2Cl)CC1)c1ccc2c(c1)Cc1ccccc1-2` (10 µM) came in with a morphology score in test [1] of -0.00329. Besides, in test [2], the SARS-CoV-2 infection rate was 105% (inactive).
The compound `CCN(CC)S(=O)(=O)c1ccc(C(=O)O)cc1` [etebenecid] (10 µM) registered a morphology score in test [1] of 0.125. The SARS-CoV-2 infection rate in test [2] was 105% (inactive).
On the same counts, the results for `CCN(CC)CCO[C@H]1CC[C@@]2(C)C(=CC[C@@H]3[C@@H]2CC[C@]2(C)C(=O)CC[C@@H]32)C1` (0.833333 µM) are 0.234 and 84% (inactive).
Regarding `O=C(Nc1nc2cccc(-c3ccc(CN4CCS(=O)(=O)CC4)cc3)n2n1)C1CC1` [filgotinib] (10 µM), the morphology score in test [1] is 0.154. Besides, the SARS-CoV-2 infection rate in test [2] was 97% (inactive).
On the same counts, the results for `CNC(=O)c1cc2c(cn1)[nH]c1ccccc12` (10 µM) are 0.241 and 85.5% (inactive).
On the same counts, the results for `CN1CCN(c2cccc3[nH]c(=O)oc23)CC1` [pardoprunox] (10 µM) are -0.1 and 103% (inactive).
For `CCc1cccc(N(C)C(=N)Nc2cccc3ccccc23)c1` [aptiganel] (10 µM), the morphology score in test [1] is 0.0916. For the same compound, the SARS-CoV-2 infection rate in test [2] is 104% (inactive).
The like results for `CCn1cc(C(=O)O)c(=O)c2cc(F)c(N3CCNCC3)nc21` [enoxacin] (10 µM) were, in that order, 0.124 and 105% (inactive).
Turning to `CC(=O)[C@]1(O)Cc2c(O)c3c(c(O)c2[C@@H](O[C@H]2C[C@H](N)[C@H](O)[C@H](C)O2)C1)C(=O)c1ccccc1C3=O` [idarubicin] (0.833333 µM), the morphology score in test [1] is -0.15. In addition, in test [2], the SARS-CoV-2 infection rate was 106% (inactive).
